Each structure is given as a SMILES string. Hit rate of the full screen: of about 310,000 compounds, about 2,200 (0.71%) showed an effect of 50% or more. Effects have a minus sign here. Only a selection was taken, and strong results are over-represented in it overall.

Sequence of human ether-à-go-go-related gene (hERG) potassium channel (Q12809 whole entry, looked up): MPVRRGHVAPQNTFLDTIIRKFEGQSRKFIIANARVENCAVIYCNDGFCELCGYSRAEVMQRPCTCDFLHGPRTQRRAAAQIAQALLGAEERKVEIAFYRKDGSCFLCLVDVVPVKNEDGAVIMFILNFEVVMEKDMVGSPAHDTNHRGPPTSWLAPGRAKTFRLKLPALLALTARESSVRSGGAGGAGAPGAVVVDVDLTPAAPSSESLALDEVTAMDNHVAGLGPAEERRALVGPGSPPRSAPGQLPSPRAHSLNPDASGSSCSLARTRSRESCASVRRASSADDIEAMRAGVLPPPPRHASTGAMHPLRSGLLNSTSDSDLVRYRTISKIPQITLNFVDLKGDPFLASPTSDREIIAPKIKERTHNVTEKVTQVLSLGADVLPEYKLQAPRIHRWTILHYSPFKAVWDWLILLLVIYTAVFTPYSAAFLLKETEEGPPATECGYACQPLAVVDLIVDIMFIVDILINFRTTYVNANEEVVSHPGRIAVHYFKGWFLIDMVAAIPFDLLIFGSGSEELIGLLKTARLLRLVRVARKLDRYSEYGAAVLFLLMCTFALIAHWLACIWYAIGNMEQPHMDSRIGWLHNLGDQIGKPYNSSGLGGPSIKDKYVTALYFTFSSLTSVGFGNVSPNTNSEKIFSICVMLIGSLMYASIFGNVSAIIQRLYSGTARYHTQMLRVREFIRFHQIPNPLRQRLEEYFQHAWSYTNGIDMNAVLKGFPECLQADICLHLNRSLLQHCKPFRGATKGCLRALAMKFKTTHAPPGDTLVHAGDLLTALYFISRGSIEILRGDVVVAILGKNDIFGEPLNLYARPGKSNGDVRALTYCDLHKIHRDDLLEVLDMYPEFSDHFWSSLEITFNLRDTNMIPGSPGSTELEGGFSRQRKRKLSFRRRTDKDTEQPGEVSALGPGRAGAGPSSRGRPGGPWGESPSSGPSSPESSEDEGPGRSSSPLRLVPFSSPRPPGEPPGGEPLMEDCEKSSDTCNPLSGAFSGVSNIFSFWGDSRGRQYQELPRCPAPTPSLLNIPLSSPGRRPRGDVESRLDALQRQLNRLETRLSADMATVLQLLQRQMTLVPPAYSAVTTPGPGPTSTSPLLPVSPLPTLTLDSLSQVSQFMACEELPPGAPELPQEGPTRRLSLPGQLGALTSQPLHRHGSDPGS

The assay concerns the target human ether-à-go-go-related gene (hERG) potassium channel (human, UniProt Q12809). The assay can be described thus: primary screen, population patch clamp on CHO cells stably expressing hERG; higher = less effect of the substance.
In the case of `CCOCCCNc1nc2c(C)cccn2c(=O)c1/C=C1\SC(=S)N(C(C)CC)C1=O` (stereo not shown), the “hERG current change (%, negative = inhibition) at 1uM” value stood at 10.1%.
For the compound `N#Cc1ccc(-c2ccc(OCC3CNC(=O)O3)cc2)cc1` (stereo not shown), the “hERG current change (%, negative = inhibition) at 1uM” value was found to be 8.74%.
In the case of `O=C(Nc1nc(-c2nc3ccccc3s2)cs1)C1COc2ccccc2O1` (stereo not shown), the “hERG current change (%, negative = inhibition) at 1uM” value worked out at 13.3%.
For the compound `O=C(Nc1ccc(Cn2nnc3ccccc32)cc1)c1ccco1`, the “hERG current change (%, negative = inhibition) at 1uM” value is 9.6%.
On to `COc1ccc(NC(=O)NC2(C(=O)N3CCCC(C)C3)CCCCC2)cc1` (stereo not shown), for which the “hERG current change (%, negative = inhibition) at 1uM” value worked out at 14.1%.
As to `CN(Cc1ccc(-n2cccn2)cc1)Cc1cn(C)nc1-c1ccccc1F`, the “hERG current change (%, negative = inhibition) at 1uM” value was -63.5%.
For `Br.O=C(CN1C2=NCCCN2c2ccccc21)c1ccc([N+](=O)[O-])cc1`, the “hERG current change (%, negative = inhibition) at 1uM” value is listed as -54%.
With `O=C(c1ccco1)N1CCN(c2cccc(Cl)c2)CC1`, the “hERG current change (%, negative = inhibition) at 1uM” value was 9.98%.
Regarding `Cc1ccc(C(=O)N/C(=C/c2ccc(-c3ccc(Br)cc3)o2)C(=O)NC2CCS(=O)(=O)C2)cc1` (stereo not shown), the “hERG current change (%, negative = inhibition) at 1uM” value is given as 3.65%.
As for `CCOC(=O)c1c(C)[nH]c(C)c1C(=O)CSc1nc2ccccc2[nH]1`, the “hERG current change (%, negative = inhibition) at 1uM” value is 13.8%.
As for `CC(C)(C)Sc1ccc([N+](=O)[O-])cc1C(=O)Nc1ccncc1`, the “hERG current change (%, negative = inhibition) at 1uM” value is 0.86%.
For the compound `Cc1ccc2oc(=O)cc(CN3CCN(Cc4ccccc4)CC3)c2c1`, the “hERG current change (%, negative = inhibition) at 1uM” value came out at -18.6%.
For `O=C(NCc1ccon1)c1ccc(OC2CCN(CCc3ccccc3)CC2)cc1`, the “hERG current change (%, negative = inhibition) at 1uM” value was determined as -26%.
With `O=C(CN1CCN(C(=O)c2ccccc2)CC1)Nc1ccccc1`, the “hERG current change (%, negative = inhibition) at 1uM” value amounted to 3.18%.
The result for `COc1ccc(C(=O)NC2CC2)cc1OC1CCN(Cc2ccc(Cl)cc2)CC1` reads -86.8%; that for `O=C(CN1CCN(Cc2ccccc2)CC1)Nc1ccc(F)c(F)c1.O=C(O)C(=O)O`, -21.9%.
Turning to `O=C(CC1SC(=Nc2ccccc2F)N(CCN2CCOCC2)C1=O)Nc1ccc(F)cc1F` (stereo not shown), the “hERG current change (%, negative = inhibition) at 1uM” value is recorded as 1.58%.
Next, `CN1C(C(=O)NCc2ccc(OC(F)(F)F)cc2)CC2Cn3c(nc4ccccc43)C21` (stereo not shown): -74.9%.
Consider `Cc1ccc(C#N)c(SCc2cccc(Br)c2)n1`, for which the “hERG current change (%, negative = inhibition) at 1uM” value was 17.2%.
For the compound `CC(=O)Nc1ccc(SC[C@H](CC(C)C)N2CCN(CCc3ccccc3)CCC2=O)cc1`, the “hERG current change (%, negative = inhibition) at 1uM” value came to -26.2%.
As to `O=C(CCCOc1ccc(Cl)cc1)NC1CCCCC1`, the “hERG current change (%, negative = inhibition) at 1uM” value amounted to 12.5%.
Take `Cc1nc(C)c(-c2csc(Nc3ccc(O)c(C(=O)O)c3)n2)s1`: the “hERG current change (%, negative = inhibition) at 1uM” value is recorded as 13.6%.
In the case of `O=C(COc1ccccc1)Nc1ccccc1C(=O)NCc1ccco1`, the “hERG current change (%, negative = inhibition) at 1uM” value is reported as 6.35%.
As for `Oc1[nH]c2ccccc2c1C1=NCCCCC1`, the “hERG current change (%, negative = inhibition) at 1uM” value was 3.28%.
The result for `CSc1ncc(Cl)c(C(=O)[O-])n1.[NH3+]CCc1ccccc1` reads 0.119%.
On to `O=C(CN1C(=O)C2CCCCN2C(=O)c2ccccc21)N1CCCc2ccccc21` (stereo not shown), for which the “hERG current change (%, negative = inhibition) at 1uM” value is 15.1%.
In the case of `O=C(Nc1ccc(F)c(Cl)c1)Nn1cnnc1`, the “hERG current change (%, negative = inhibition) at 1uM” value amounted to 0.762%.
On to `Cc1cc(N2CCN(C(c3ccccc3)c3ccccc3)CC2)n2ncnc2n1`, for which the “hERG current change (%, negative = inhibition) at 1uM” value is recorded as 8.18%.
Consider `COc1ccc(-n2c(SCC(=O)Nc3ccccc3)nnc2-c2ccoc2C)cc1`, for which the “hERG current change (%, negative = inhibition) at 1uM” value came to 11.7%.
As for `COc1ccccc1CCC(=O)Nc1nc2ccccc2[nH]1`, the “hERG current change (%, negative = inhibition) at 1uM” value came out at 18.7%.
Turning to `O=C(NC1CC2CCCC(C1)N2Cc1ccccc1)c1cccc(Cl)c1` (stereo not shown), the “hERG current change (%, negative = inhibition) at 1uM” value is -12.1%.
For the compound `COc1cccc(C(=O)Nc2cccc(-c3nnc(-c4ccco4)o3)c2)c1`, the “hERG current change (%, negative = inhibition) at 1uM” value worked out at -1.01%.
The result for `Cn1nc([N+](=O)[O-])nc1Sc1nnnn1-c1ccc(C(=O)O)cc1` reads 8.97%.
The result for `Nc1nc(Cn2nnc(-c3ccccc3F)n2)nc(N2CCOCC2)n1` reads -53.8%; that for `CCOc1ccc(N2CC(=O)N/C2=N\c2nc(C)cc(C)n2)cc1`, -2.01%; that for `Cc1cccc(CSc2nnc(-c3ccccn3)n2N)c1`, 9.76%.
Take `N#Cc1c(NC(=O)CCCN2C(=O)c3ccccc3C2=O)oc(-c2ccccc2)c1-c1ccccc1`: the “hERG current change (%, negative = inhibition) at 1uM” value is reported as -0.65%.
As for `O=S1(=O)CCC(NCC2CCCO2)C1` (stereo not shown), the “hERG current change (%, negative = inhibition) at 1uM” value is reported as 12.9%.
The result for `Brc1cccc(CNc2nc3ccccc3n2CCN2CCCCC2)c1` reads -0.507%.
As to `COCCn1c(SCC(=O)N2CCC(C)CC2)nc2ccccc2c1=O`, the “hERG current change (%, negative = inhibition) at 1uM” value is -57.9%.
Next, `CCN(C(=O)CSc1nnc(NC2CCCCC2)s1)C1CCS(=O)(=O)C1` (stereo not shown): 2.2%; `CN(Cc1ccccc1)C(=O)CCc1ccccc1`: 13.8%.
On to `Cn1c(SCc2ccc(C#N)cc2)nnc1-c1ccncc1`, for which the “hERG current change (%, negative = inhibition) at 1uM” value was found to be 6.61%.
As for `CCOC(=O)C1(CCOc2ccccc2)CCN(Cc2cccc3c2OCO3)CC1`, the “hERG current change (%, negative = inhibition) at 1uM” value is reported as -7.1%.
Regarding `Cc1cc(NCCN2CCOCC2)c2ccc3ccccc3c2n1`, the “hERG current change (%, negative = inhibition) at 1uM” value is reported as -58.3%.
As to `O=C(c1cc2cc([N+](=O)[O-])ccc2oc1=O)N1CCN(C2CCCCC2)CC1`, the “hERG current change (%, negative = inhibition) at 1uM” value is -60.8%.
The result for `CCc1ccc2c(CN3CCOCC3)cc(=O)oc2c1` reads -4.5%.
As for `OC1CCCN(Cc2cccc3ccccc23)C1` (stereo not shown), the “hERG current change (%, negative = inhibition) at 1uM” value is 14.7%.
Take `COc1ccc(Cl)cc1C(=O)N1CCC2(CC1)CC(=O)c1ccccc1O2`: the “hERG current change (%, negative = inhibition) at 1uM” value was -71.7%.
For the compound `O=S(=O)(c1cccs1)N1CN(C2CCCCC2)c2nc3ccccc3nc21`, the “hERG current change (%, negative = inhibition) at 1uM” value was 0.376%.
Consider `CCOC(=O)C1(CCc2ccccc2)CCN(Cc2nccn2CC)CC1`, for which the “hERG current change (%, negative = inhibition) at 1uM” value turned out to be -47.2%.
On to `COc1ccc(C)cc1NC(=O)CN1CCN(C/C=C/c2ccccc2)CC1`, for which the “hERG current change (%, negative = inhibition) at 1uM” value came out at -45.2%.
Consider `CCCCNc1ncnc2sc3c(c12)CCN(CCC)C3`, for which the “hERG current change (%, negative = inhibition) at 1uM” value is on record as -80.9%.
`COc1ccc(CCn2c(=N)c(C(=O)NCC3CCCO3)cc3c(=O)n4cccc(C)c4nc32)cc1OC` (stereo not shown): the “hERG current change (%, negative = inhibition) at 1uM” value is recorded as -87.1%.
Regarding `CC(=O)N1CCC2(CC1)CC(=O)c1cc(Cl)ccc1O2`, the “hERG current change (%, negative = inhibition) at 1uM” value stood at -7.88%.

The values above are taken from paper PMC4336329 (PLoS ONE, 2015).
